Assay results published in PubChem BioAssay (NCATS).
Inconclusive results are not listed. Entries that show only a call come without a potency. The source made the active and inactive calls. Calls come from the whole dose curve; as a rule, active = well fitted curve in the direction sought with a large enough effect; inconclusive = small, poorly fitted or top-dose-only effect, or another doubt; inactive = no such curve, though single readings can be large; an effect the other way counts as inactive or inconclusive.

Key:
[1] = target: Aldehyde dehydrogenase, mitochondrial (Homo sapiens) (UniProt P05091); assay: qHTS for Inhibitors of the Aldehyde Dehydrogenase Family (ALDH2) Primary screen (AID 2061308); note: nearly all actives have a fitted effect of over 55% in size
[2] = target: Retinaldehyde dehydrogenase 3 (Homo sapiens) (UniProt P47895); assay: qHTS for Inhibitors of the Aldehyde Dehydrogenase Family (ALDH1A3) Primary screen (AID 2061315)

Row | SMILES | Potency [1] | Potency [2]
1 | O=C(CNC(=O)c1ccc(Cl)cc1Cl)OC(C(=O)Nc1cc(C(F)(F)F)ccc1Cl)c1ccccc1 (stereo unspecified) | inactive | inactive
2 | O=C1CCCC2=C1C1(CCSC1)N=C(Nc1nc3ccccc3o1)N2 (stereo unspecified) | inactive | inactive
3 | CCC(=O)NC(c1cc(Cl)c2cccnc2c1O)C(C)C (stereo unspecified) | inactive | inactive
4 | O=S(=O)(c1ccc2c(c1)OCCO2)N1CCN(S(=O)(=O)c2cc(F)c(Br)cc2F)CC1 | inactive | inactive
5 | CN(CC(F)(F)F)c1nc(NCc2ccc(-c3cccnc3)cc2)c2ccccc2n1 | inactive | inactive
6 | Cc1ccnc(NC(=S)N2CC3CN(c4cccc(C(F)(F)F)c4)CC3C2)c1 (stereo unspecified) | inactive | inactive
7 | COc1cccc(-c2nc3cc(NC(=O)c4ccc(C)c([N+](=O)[O-])c4)ccc3o2)c1 | inactive | inactive
8 | Oc1cccc2cc(-c3ccccc3)cnc12 | inactive | inactive
9 | CC(C)c1ccccc1-c1nc(NCc2ccc(-c3cccnc3)cc2)c2cccn2n1 | inactive | inactive
10 | Cc1c(C(=O)NCC2CCCO2)[nH]c2c1C(=O)CCC2 (stereo unspecified) | inactive | inactive
11 | O=C(Nc1nc(-c2ccccc2)cs1)c1ccccc1S(=O)(=O)Nc1nccs1 | inactive | inactive
12 | O=C(CNC(=O)c1ccc2n[nH]nc2c1)OC(C(=O)Nc1cc(C(F)(F)F)ccc1Cl)c1ccccc1 (stereo unspecified) | inactive | inactive
13 | CC(=O)c1ccc(N2CCN(S(=O)(=O)c3ccc4c(c3)CCCN4C(C)=O)CC2)cc1 | inactive | inactive
14 | COc1ccc(-c2nc3ccc(OC)cc3s2)cc1 | inactive | inactive
15 | CC(C)Oc1ccc(C(=O)Nc2ccc(-c3nc4ccccc4[nH]3)cc2)cc1 | inactive | inactive
16 | Nc1cc(NC(=O)Nc2nnc(-c3ccncc3)s2)ccc1Cl | inactive | inactive
17 | Cc1ccc(S(=O)(=O)N2CCN(S(=O)(=O)c3ccc4c(c3)OCCO4)CC2)cc1 | inactive | inactive

Row | SMILES | Potency [1] | Potency [2]
18 | Brc1ccc(-c2csc(N3CCNCC3)n2)cc1 | inactive | inactive
19 | COC(=O)c1cc(F)c(S(=O)(=O)N2CCN(S(=O)(=O)c3ccc4c(c3)OCCO4)CC2)cc1F | inactive | inactive
20 | N#Cc1nc(Nc2cccc(Cl)c2)c2ncn(C3CCCC3)c2n1 | inactive | inactive
21 | COc1ccccc1NC(=O)C(OC(=O)CNC(=O)c1ccccc1)c1ccccc1 (stereo unspecified) | inactive | inactive
22 | CC/C(C)=C/C(=O)OC1C(OC2(C)CCC3C(C4C(C)CCC42)C3(C)C)OC(C)C(O)C1O (stereo unspecified) | inactive | inactive
23 | C=C1C(=O)O[C@@H]2C[C@@]3(C)CCCC(=C)[C@]3(O)C[C@H]12 | inactive | inactive
24 | CNc1nnc(-c2cccc3ccccc23)o1 | inactive | inactive
25 | O=C(CCc1ccccc1)Nc1ccc(S(=O)(=O)Nc2nccs2)cc1 | inactive | inactive
26 | COc1cccc(C2N=C(Nc3nc4ccccc4o3)NC3=C2C(=O)CCC3)c1 (stereo unspecified) | inactive | inactive
27 | O=C(Cc1nc2ccc(Cl)cc2[nH]1)Nc1ccc(S(=O)(=O)Nc2nccs2)cc1 | inactive | inactive
28 | Cc1cnc(-c2ccccc2C(C)C)nc1N(C)Cc1ccc(-c2cccnc2)cc1 | inactive | inactive
29 | Cc1nnc(-c2cnn(C)c2N)n1CCc1cccs1 | inactive | inactive
30 | Cc1ccc(NS(=O)(=O)c2cc3c(cc2N(C)C)NC(=O)CC3)cc1C | inactive | inactive
31 | N#Cc1c(Cl)cccc1Oc1ccc([S+](=O)([O-])N2CCN([S+](=O)([O-])c3c(F)cccc3F)CC2)cc1 | inactive | inactive
32 | CC(=O)Nc1nc(C)c(-c2nc(N3CCCC(O)C3)no2)s1 (stereo unspecified) | inactive | inactive
33 | O=C(Cc1ccc(Cl)c(Cl)c1)Nc1ccc([S+](=O)([O-])Nc2nnc(-c3ccccn3)s2)cc1 | inactive | inactive
